High-throughput results: PubChem BioAssay, National Center for Advancing Translational Sciences (NCATS)
Shown are actives, neighbours in structure and some others; about 4.7% of the full set was active somewhere.
DRD3 antagonist: D3 dopamine receptor (human) antagonism; D3R cells, DiscoveRx beta-arrestin luminescence, antagonist mode; stronger effect = lower value; AID 652054; max response, negative = inhibition, %; actives 2.5% (n = 360,000); in the data active = max response below about -50%; inconclusive = no clear call, values can overlap the other calls
Target sequence (P35462 whole entry, looked up): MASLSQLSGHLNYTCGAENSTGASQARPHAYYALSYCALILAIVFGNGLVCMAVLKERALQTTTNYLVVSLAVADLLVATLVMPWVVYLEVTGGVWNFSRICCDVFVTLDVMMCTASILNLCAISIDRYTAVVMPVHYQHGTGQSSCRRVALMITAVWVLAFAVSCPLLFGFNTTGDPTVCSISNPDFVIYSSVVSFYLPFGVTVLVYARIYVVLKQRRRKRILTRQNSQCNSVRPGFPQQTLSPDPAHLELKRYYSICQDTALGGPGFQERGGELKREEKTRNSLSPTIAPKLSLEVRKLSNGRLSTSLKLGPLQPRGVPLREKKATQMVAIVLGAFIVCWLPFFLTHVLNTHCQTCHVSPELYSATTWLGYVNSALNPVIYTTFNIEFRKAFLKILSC
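Cells expressing the human receptor were seeded at 1500 cells/well, incubated overnight at 37 degrees C in 5% CO2, then exposed to library compounds with dopamine controls for 90 minutes at 37 degrees C before luminescent detection.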
S2 tox: viability counter-screen for ATXN expression inhibitors; S2 cells (HEK-293 line with an ATXN2-luciferase reporter) viability, CellTiter-Fluor protease fluorescence, 24 h; Potency, µM (top dose mostly 56.7 µM), actives largely listed as cytotoxic; actives 0.49% (n = 400,000); AID 651635; note: nearly all actives have a fitted effect of over 40% in size
HepG2 viability: HepG2 cytotoxicity, counter-screen for TGF-b inhibitors. HepG2 CAGA-GFP viability, ATP luminescence, 18 h. Potency, µM (highest dose often 46.1 µM), usual class: cytotoxic. actives 0.76% (n = 410,000)
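CellTiter-Glo luminescence gave cytotoxicity after 18 hours at 37 degrees C. The cells were HepG2 CAGA-GFP in 1% FBS DMEM, stimulated with 500 pg/mL TGF-beta after compound addition. %Activity was normalised to no-cell wells (complete cell-killing) and DMSO (no toxicity), and curves were fitted and classified.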
TGFb inhibitor: blocks TGF-b signaling; HepG2 CAGA-GFP TGF-b/SMAD3 reporter, GFP fluorescence, 18 h; TGF-beta stimulated, 500 pg/mL final; Potency, µM (top dose mostly 46.1 µM), usual class: inhibitors; actives 1.2% (n = 410,000); note: nearly all actives have a fitted effect of over 65% in size
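Using HEPG2 CAGA-GFP reporter cells at 1000 cells/well, we pinned test compounds, stimulated with recombinant TGF-beta (500 pg/mL final) and measured total well GFP after 18 h.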
ATXN2 expr inh: ATXN2 expression inhibition | Potency, µM (highest dose often 57 µM), hits mostly inhibitors | HEK-293 ATXN2-luciferase reporter, luminescence, 24 h | actives 0.72% (n = 360,000); note: nearly all actives have a fitted effect of over 55% in size
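qHTS (up to 57 uM final) was run with 24 h compound exposure of reporter cells at 37 °C. Each well was multiplexed: SteadyGlo luminescence measured ATXN2-luciferase expression after a fluorogenic Gly-Phe-AFC viability readout (25 uM final).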
DRD3 agonist: agonists of human D3 dopamine receptor. P35462. D3R DiscoveRx beta-arrestin cells, luminescence, 90 min. max activation, %. actives 0.58% (n = 410,000); in the data active = max activation above about 30%
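Agonist-mode cell screen: cells plated at 1500/well and incubated overnight at 37 °C, then exposed to library compounds for 90 min at 37 °C. Detection reagent was added for 30–60 min at room temperature, and luminescence was read.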
Each line names hits and unclear results; the compound was inactive in the other large screens. Unless noted, calls come from the whole dose curve; as a rule, active = well fitted curve in the direction sought with a large enough effect; inconclusive = small, poorly fitted or top-dose-only effect, or another doubt; inactive = no such curve, though single readings can be large; an effect the other way counts as inactive or inconclusive.

COC(=O)c1[nH]c2c(c1C)C(=O)CC(c1cc(OC)c(OC)c(OC)c1)C2 (configuration not stated)	none (no result: ATXN2 expr inh)
CCC1CCCCN1CCCNC(=O)c1ccc2c(c1)N(Cc1ccccc1)C(=O)c1ccccc1S2(=O)=O (configuration not stated)	none (no result: DRD3 antagonist, S2 tox, TGFb inhibitor, ATXN2 expr inh)
Cc1cccc(C)c1NC(=O)c1cc(S(N)(=O)=O)c(Cl)cc1O	none (no result: DRD3 antagonist, HepG2 viability, TGFb inhibitor)
COc1ccc(N(CC(=O)N2CCN(Cc3ccccc3)CC2)S(C)(=O)=O)c(OC)c1	none
CCOC(=O)c1c(SCCN2CCCC2)n(-c2ccccc2)c(=S)n(-c2ccccc2)c1=O	DRD3 antagonist -119.3, S2 tox inconclusive, TGFb inhibitor inconclusive, ATXN2 expr inh 22.4µM
Oc1c(CN2CCN(c3ccccc3)CC2)cc(Br)c2cccnc12	DRD3 antagonist inconclusive, S2 tox inconclusive, TGFb inhibitor inconclusive, ATXN2 expr inh 4.5µM
CSc1ccccc1NC(=O)CN(C)CC(=O)NCC(=O)Nc1ccc(F)cc1	DRD3 antagonist -50.0
CCOc1ccccc1CNC(=O)CCC(=O)N1CCSc2ccccc21	TGFb inhibitor inconclusive (no result: DRD3 antagonist, S2 tox, ATXN2 expr inh)
NS(=O)(=O)c1ccc(Sc2ccccn2)c([N+](=O)[O-])c1	none
COc1cc(CNc2nc(C)c(-c3ccn(CC4CCCN(C)C4)n3)s2)ccc1F (configuration not stated)	none (no result: DRD3 antagonist, HepG2 viability, TGFb inhibitor, ATXN2 expr inh, DRD3 agonist)
Cc1ccc(/C=N/Nc2nc3ccccc3s2)o1	none (no result: S2 tox)
COc1ccc(S(=O)(=O)Nc2ccc3c(c2)C(=O)N([C@H](C)CO)C[C@H](C)[C@H](CN(C)Cc2ccc(C(=O)O)cc2)O3)cc1	none
Cc1ccc(C)c(OCCOCCN2CC(C)OC(C)C2)c1C (configuration not stated)	DRD3 antagonist -75
CCC1C(=O)NCCN1Cc1ccc2c(c1)CN(Cc1ccc(OC)cc1OC)CCO2 (configuration not stated)	none (no result: DRD3 antagonist, HepG2 viability, TGFb inhibitor, ATXN2 expr inh, DRD3 agonist)
CCOC(=O)c1cccc(NC(=O)C2CCCN(c3nnc(C)c4c(C)n(-c5ccccc5)nc34)C2)c1 (configuration not stated)	S2 tox inconclusive (no result: DRD3 antagonist)
Cc1c(Cl)cccc1NC(c1ccc(F)cc1)c1nnc(-c2ccccc2)o1 (configuration not stated)	none (no result: DRD3 antagonist)
c1ccc(CCNc2nnnn2-c2ccccc2)cc1	none
Cn1c(SCC(=O)NCc2ccco2)nnc1-c1ccc(NC(=O)c2ccccc2)cc1	none (no result: DRD3 antagonist, S2 tox, ATXN2 expr inh, DRD3 agonist)
N=C(N)c1ccc(OCCCOc2ccc(C(=N)N)cc2Br)c(Br)c1	none (no result: DRD3 antagonist, HepG2 viability, TGFb inhibitor, ATXN2 expr inh)
CNC[C@@H](CC1CCCCC1)NC[C@H](CC(C)C)NCCc1cccc(C(F)(F)F)c1	HepG2 viability 10µM, TGFb inhibitor inconclusive, ATXN2 expr inh 14µM (no result: S2 tox)
COc1ccc(NC(=O)CSc2nnc(-c3nonc3NC(C)=O)n2C)cc1Cl	none (no result: DRD3 antagonist)
OCCCNCc1cc2cc3c(cc2nc1N1CCN(c2cccc(Cl)c2)CC1)OCO3	none (no result: DRD3 antagonist, HepG2 viability, TGFb inhibitor, ATXN2 expr inh, DRD3 agonist)
C[C@@H]1CN(C(=O)c2nc3ccc(Cl)cn3c2CN[C@H]2CCCCNC2=O)C[C@H](C)O1	none
CSc1nc(=O)n(-c2ccccc2)c(C)c1C(C)=O	DRD3 agonist 34
CCN=C1S/C(=C\c2cn(C(C)=O)nc2-c2ccccc2)C(=O)N1CC	DRD3 agonist 64.0
CCCCN(C)C(=O)C1CCN(C/C(C)=C/c2ccccc2)CC1	DRD3 antagonist -65, S2 tox inconclusive
CC(=O)c1cccc(NC(=O)C(C)OC(=O)c2ccc(S(C)(=O)=O)c([N+](=O)[O-])c2)c1 (configuration not stated)	HepG2 viability 14.1µM, TGFb inhibitor 11.2µM (no result: DRD3 antagonist, S2 tox, ATXN2 expr inh, DRD3 agonist)
CCn1c(=O)c([N+](=O)[O-])c(NCC(O)c2ccccc2)c2ccccc21 (configuration not stated)	none
O=C(c1ccc(F)cc1)C1CCN(Cc2ccccc2F)CC1	DRD3 antagonist -112, S2 tox inconclusive (no result: ATXN2 expr inh)
CC1=C(c2ccc(C)c(C)c2)S(=O)(=O)N=C1N1CCC(C(=O)Nc2cccc(F)c2)CC1	TGFb inhibitor inconclusive (no result: DRD3 antagonist)
Cc1csc2c(N3CCN(C(=O)Nc4ccc(Cl)c(Cl)c4)CC3)ncnc12	S2 tox inconclusive, TGFb inhibitor inconclusive, ATXN2 expr inh 20µM
